Assay outcomes deposited in PubChem by several laboratories.
WT yeast gro inh: growth inhibition of WT strain, primary screen, mitochondrial fusion inhibitor project, WT and mutant strains, chemical genetic; 2.1% of 190,000 active; inhibition, % at 10 µM; mitochondrial fusion phenotypic screen; in the data active means inhibition above about 58%; tested in S. cerevisiae
CHOP inhibitor: inhibitors of CHOP promoter induction, primary screen, cell-based, unfolded protein response, luciferase reporter | CHO-K1 CHOP-promoter luciferase, tunicamycin-induced, 15-18 h | inhibition, % at 10 µM | 3.8% of 220,000 active | AID 2732, 2010;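 active means compounds that reduced the stress-induced luciferase reporter signal by more than about 70% of percent inhibition, limit read from the data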;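 further: 0% = tunicamycin plus vehicle and 100% = wells without tunicamycin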
RAM inhibit: inhibitors of the yeast RAM network, primary screen, dse1pr::URA3 reporter, 5-FOA selection. inhibition, % at 50 µM. 1.8% of 190,000 active. AID 868, 2007. S. cerevisiae dse1pr::URA3 reporter, 5-FOA growth OD615, 2 d; analog-sensitive cbk1-as2 kinase mutant strain;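 active means inhibition above a set limit, 3 SD over mean compound inhibition, cut at about 8.4% in these data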;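 further: 0% = DMSO-only wells with no growth and 100% = 10 µM 1-NA-PP1 full growth; inhibition rescues growth on 5-FOA so higher OD means more RAM inhibition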
L major viab: Leishmania major promastigote growth inhibition, primary screen; Leishmania major promastigotes, resazurin fluorescence viability; 9% of 200,000 active; inhibition, % at 10 µM; AID 1063, 2008; in the data active means inhibition above about 50%;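 further: promastigotes grown with compound for 44 hours at 28 °C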
Active calls of the source: *; . = no result given. This is a sample that favours compounds with a hit; in the whole collection about 13% have one here.

SMILES	WT yeast gro inh	CHOP inhibitor	RAM inhibit	L major viab
CCOC(=O)c1c(C)[nH]c(C(=O)COC(=O)C2(C)CC2(Cl)Cl)c1C (stereo unspecified)	-1.5	80.6*	3.4	12.8
O=C(c1cccc(Oc2ccccc2)c1)N1CCN(c2ccccn2)CC1	8.3	26.5	1.4	-8.6
CCO[C@@H]1OC(C(=O)N2CCN(Cc3ccc4c(c3)OCO4)CC2)=C[C@H](c2csc3ccccc23)[C@H]1CCCO	44.8	14.0	-0.5	72.2*
Cc1cc(NC(=S)Nc2cccnc2)ccc1Br	6.9	37.9	2.3	16.5
Cc1onc(-c2ccccc2Cl)c1C(=O)Nc1ncn[nH]1	10.0	9.9	0.8	-0.4
O=C(CCN1CCc2ccccc2CC1)c1ccc2c(c1)OCCO2	-3.9	8.6	-1.4	88.8*
CCOc1ncccc1C(=O)OCc1ccc(C(=O)OC)cc1	-5.5	-35.5	2.4	-0.7
CCCCc1ccc(NC(=S)N2CCCC(C)C2)cc1 (stereo unspecified)	74.5*	4.4	0.9	29.6
CN1C(c2ccc(F)cc2)=CS/C1=C(/C#N)c1nnc(N2CCOCC2)n1-c1ccccc1	2.3	10.8	3.0	55.7*
CCC(=O)Nc1nnc(-c2ccccn2)o1	-8.8	-4.1	-0.6	-2.9
CCCCOC(=O)c1ccc(NC(=O)Nc2ccc(OC)c(OC)c2)cc1	12.9	82.9*	3.0	1.2
COC(=O)c1cc(OC)c(OC)cc1NC(=O)c1cccc(C)c1	-1.7	70.5*	2.9	1.0
COc1ccc(Nc2nc(C)c(-c3ccccc3)s2)cc1	66.0*	50.8	-0.8	7.8
COCCCN1C(=O)C(=O)/C(=C(/O)c2ccccc2)C1c1ccc2c(c1)OCO2 (stereo unspecified)	11.9	-7.5	9.7*	-2.3
O=C(Oc1coc(CSc2ncccn2)cc1=O)c1cccs1	-3.8	5.9	2.6	-2.2
O=C(N/N=C/C=C/c1ccccc1[N+](=O)[O-])c1ccncc1	.	-6.3	.	.
COc1ccc2cc3cc(C(=O)NCc4ccco4)oc3nc2c1	-7.2	-5.8	5.1	59.8*
CCOCCCNCc1cc(Br)ccc1OCc1ccccc1	0.9	3.0	0.7	83.4*
CC(OC(=O)c1cc(S(=O)(=O)N(C)c2ccccc2)ccc1Cl)C(=O)Nc1ccc2c(c1)OCCO2 (stereo unspecified)	15.1	35.2	4.0	65.1*
S=C(N/N=C/c1ccccc1)N1CCOCC1	22.4	-4.1	0.5	16.5
COc1ccc(C(=O)c2coc3ccc(O)c(CN4CCCCC4)c23)cc1	10.6	26.8	1.4	8.0
COc1ccc(CNc2nc3ccccc3n2CCN2CCCCC2)c(OC)c1	-23.8	2.9	1.3	92.2*
Cc1c(NC(=O)c2cccs2)cccc1C(=O)O	7.3	-27.8	0.9	81.3*
Cc1cccc(C(=O)NCCc2ccc(S(N)(=O)=O)cc2)c1[N+](=O)[O-]	-0.9	-21.3	1.2	87.4*
O=C(CSc1nc(C2CCCCC2)n(-c2ccccc2)n1)NCC(F)(F)F	16.9	16.1	0.8	47.9
SMILES	WT yeast gro inh	CHOP inhibitor	RAM inhibit	L major viab
CCC1CCCCN1C/C=C/c1ccccc1[N+](=O)[O-] (stereo unspecified)	13.8	22.4	1.4	89.7*
COc1ccccc1/C=C/C(=O)c1ccc(Cl)cc1	22.0	61.7	0.5	85.9*
Cc1ccc(Oc2ccc(-c3nc(N)nc(N)n3)cc2)cc1	39.3	45.0	4.5	97.6*
CC(C)N(CCNC(=O)c1oc(=O)c2ccccc2c1-c1ccccc1)Cc1ccco1	-8.9	29.0	2.4	7.0
COc1ccc(CSc2nnc(Cc3sc(-c4ccccc4)nc3-c3ccccc3)o2)cc1	-1.0	35.2	9.6*	10.4
CCOC(=O)C1CCCN(C(=O)c2ccc(Cl)c(S(=O)(=O)N3CCCCCC3)c2)C1 (stereo unspecified)	16.6	6.8	0.6	-0.5
CC(C)CCNC(=O)C(=O)Nc1ccccc1	5.0	12.8	3.8	-2.5
Cc1ccc(CN2CCN(Cc3cnc(N4CCOCC4)s3)CC2CCO)o1 (stereo unspecified)	-7.3	-2.7	0.9	-2.8
COc1ccc(-c2cc(C(=O)N3CCN(c4ccccc4)CC3)no2)cc1OC	15.4	45.6	3.5	-8.5
COc1ccc2c(c1)Cc1sc(NC(=O)c3ccccc3)nc1-2	18.9	84.5*	1.6	9.3
N#CCn1c(CCl)nc2ccccc2c1=O	9.7	-27.0	3.4	83.7*
O=C(CNc1ccc2ccccc2c1)N/N=C/C=C/c1cccc([N+](=O)[O-])c1	3.2	89.8*	2.0	0.3
CN(C)S(=O)(=O)c1cccc(C(=O)Nc2cc(Cl)cc(Cl)c2)c1	30.5	71.3*	2.6	49.7
CC(/C=C/c1cccc([N+](=O)[O-])c1)=N/NC(=O)c1cccnc1	-8.5	-23.4	-1.5	95.8*
CN(C)CCCNC(=O)c1ccccn1	-2.0	-10.5	1.3	-4.6
Cc1c(Cl)ccc2c1NC(=O)[C@]21N[C@@H](Cc2ccccc2)[C@H]2C(=O)N(c3ccc(F)cc3)C(=O)[C@H]21	11.9	62.0	8.5*	35.0
C/C(=N\O)c1ccc2[nH]ccc2c1	-5.4	7.3	0.4	-3.0
COc1ccc(Cl)cc1N1C(=N)SCC1=O	6.6	-7.5	-0.1	15.3
COc1cc(/C=C/C(=O)OCC(=O)NC(=O)NC(C)C)ccc1O	.	8.6	.	.
CCN(CC)S(=O)(=O)c1cccc(C(=O)N[C@H](C(=O)OCC(N)=O)C(C)C)c1	-6.7	-0.1	-0.3	1.4
CCc1ccc(N2C(=O)CC(N3CCN(Cc4ccc5c(c4)OCO5)CC3)C2=O)cc1 (stereo unspecified)	-8.8	32.5	1.2	-1.2
O=C(/C=C/c1ccccc1)N1CCN(c2c(Cl)cccc2[N+](=O)[O-])CC1	48.4	-5.3	2.9	35.0
CNC(=S)NNc1nc(C)cc(C)n1	-1.1	-6.1	1.3	-5.9
COc1cc(/C=N/NC(=O)C(=O)/C=C2\NC3(CCCC3)Cc3ccccc32)ccc1O	35.1	8.3	-0.5	12.4
CCCCCCCCC(=O)NNC(=O)c1c(O)c2ccccc2n(CCC)c1=O	-4.4	34.5	8.8*	-12.1
SMILES	WT yeast gro inh	CHOP inhibitor	RAM inhibit	L major viab
COc1ccc(-c2ccnc(SCC(=O)c3ccc(Cl)cc3)n2)cc1	29.6	8.8	8.9*	-3.0
COc1cccc(/C=N/Nc2nc(-c3cccnc3)nc3ccccc23)c1	.	-14.6	.	.
CCOC(=O)c1c(C)[nH]c(C(=O)OCC(=O)Nc2cc(C)ccc2OC)c1C	-5.5	14.0	1.6	1.1
CCN(CC)S(=O)(=O)c1ccc2c(c1)nc(CCC(=O)Nc1cccc(C(F)(F)F)c1)n2CC	-11.9	28.5	3.0	38.2
COc1ccc(Br)cc1/C(C)=N/NC1=NCCN1	9.4	10.9	0.7	52.1*
CCCCNC(=O)c1cc2c(=O)n3cccc(C)c3nc2n(CCN2CCOCC2)c1=N	3.4	9.0	0.5	12.2
Cc1ccc(-n2ncc3c(=O)n(-c4ccc(C)c(C)c4)c(C)nc32)cc1	7.9	73.3*	3.6	1.8
COc1ccccc1NC(=O)CN(Cc1ccco1)C(=O)c1cc2ccccc2o1	-0.9	14.6	3.3	-0.9
COC(=O)c1c(NC(=O)COC(=O)[C@@H](NS(=O)(=O)c2ccc(C)cc2)C(C)C)sc2c1CCC2	33.4	62.3	5.6	94.3*
C=CCn1c(=N)c(C(=O)OCC)cc2c(=O)n3cc(C)ccc3nc21	13.1	.	.	.
CN(C)Cc1nnnn1-c1cccc(-n2nnnc2CN(C)C)c1	.	6.4	.	.
